# Measurements reported in the supplement of paper PMC11732987, “Enantioselective OTUD7B fragment discovery through chemoproteomics screening and high-throughput optimisation” (Communications Chemistry, 2025).
# Unmarked numbers belong to inactive results.
# Columns and labels:
# Experiment in all cases: log2 ratio of Biotin-Ahx-Ub-VS probe labelling (fragment/DMSO); higher = less target engagement (more negative = stronger competition), active = hit call of the paper (q ≤ 0.05, log2 ratio ≤ -1)
# Settings in all cases: compound concentration: 200 uM; treatment time: 3 h
# [1] = biological target: T1, OTUD6B (UniProt Q8N6M0)
# T1 sequence (whole entry): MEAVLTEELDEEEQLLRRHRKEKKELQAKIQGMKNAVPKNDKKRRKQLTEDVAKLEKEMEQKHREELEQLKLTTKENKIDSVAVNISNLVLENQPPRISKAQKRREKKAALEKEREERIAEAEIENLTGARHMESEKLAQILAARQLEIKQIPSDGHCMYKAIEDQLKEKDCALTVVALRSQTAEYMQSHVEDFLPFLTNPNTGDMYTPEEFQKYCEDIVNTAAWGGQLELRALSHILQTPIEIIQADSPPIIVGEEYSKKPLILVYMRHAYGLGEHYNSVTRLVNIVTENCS
# Summary of the method: (§1)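 Average log2 ratios of fragment over vehicle were obtained by unpaired t-test from global-median-normalised Spectronaut label-free quantities. Proteins with ≥2 unique peptides were included. HEK293T lysate (495 µg per sample) was treated in triplicate with fragment at 200 µM or vehicle for 3 h, then with Biotin-Ahx-Ub-VS at 0.5 µM final for 1 h, and labelled DUBs were NeutrAvidin-enriched and run by diaPASEF LC-MS/MS.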
# [2] = biological target: T2, OTUD7B (UniProt Q6GQQ9)
# T2 sequence (whole entry): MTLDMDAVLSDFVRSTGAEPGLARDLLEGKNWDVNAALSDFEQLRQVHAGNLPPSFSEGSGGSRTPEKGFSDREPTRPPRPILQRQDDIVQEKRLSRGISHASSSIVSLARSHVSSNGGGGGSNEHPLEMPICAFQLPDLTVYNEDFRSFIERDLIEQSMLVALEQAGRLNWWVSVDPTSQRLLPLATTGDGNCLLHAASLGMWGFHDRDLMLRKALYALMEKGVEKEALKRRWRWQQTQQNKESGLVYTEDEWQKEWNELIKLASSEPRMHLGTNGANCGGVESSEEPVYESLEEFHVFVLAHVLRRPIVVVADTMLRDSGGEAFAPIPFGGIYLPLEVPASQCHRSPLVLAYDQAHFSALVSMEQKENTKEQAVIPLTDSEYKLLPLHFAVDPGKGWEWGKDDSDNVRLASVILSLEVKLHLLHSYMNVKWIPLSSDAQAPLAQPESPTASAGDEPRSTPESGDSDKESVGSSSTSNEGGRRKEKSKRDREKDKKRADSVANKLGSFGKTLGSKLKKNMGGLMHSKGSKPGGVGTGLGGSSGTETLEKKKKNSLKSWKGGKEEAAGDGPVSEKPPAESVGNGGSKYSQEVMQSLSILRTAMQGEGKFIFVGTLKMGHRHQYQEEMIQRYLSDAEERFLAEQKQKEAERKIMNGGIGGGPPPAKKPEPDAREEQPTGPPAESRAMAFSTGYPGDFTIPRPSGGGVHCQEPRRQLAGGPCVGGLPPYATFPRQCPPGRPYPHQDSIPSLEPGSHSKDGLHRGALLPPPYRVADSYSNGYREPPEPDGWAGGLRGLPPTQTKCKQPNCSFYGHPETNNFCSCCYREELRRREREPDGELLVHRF
# Summary of the method: as §1
# [3] = biological target: PRPF8 (UniProt Q6P2Q9)
# Summary of the method: as §1
# [4] = biological target: T3, PSMD7 (UniProt P51665)
# T3 sequence (whole entry): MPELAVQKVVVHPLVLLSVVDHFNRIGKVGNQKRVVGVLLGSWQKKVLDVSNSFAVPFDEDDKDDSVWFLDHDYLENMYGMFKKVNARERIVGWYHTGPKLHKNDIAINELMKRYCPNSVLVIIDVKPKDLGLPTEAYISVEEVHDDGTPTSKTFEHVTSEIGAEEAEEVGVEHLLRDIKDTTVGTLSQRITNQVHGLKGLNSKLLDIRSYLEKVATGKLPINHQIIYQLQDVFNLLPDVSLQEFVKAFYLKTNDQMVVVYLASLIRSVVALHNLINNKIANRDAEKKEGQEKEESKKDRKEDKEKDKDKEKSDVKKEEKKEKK
# Summary of the method: as §1
# [5] = biological target: UCHL1 (UniProt P09936)
# Summary of the method: as §1
# [6] = biological target: T4, UCHL3 (UniProt P15374)
# T4 sequence (whole entry): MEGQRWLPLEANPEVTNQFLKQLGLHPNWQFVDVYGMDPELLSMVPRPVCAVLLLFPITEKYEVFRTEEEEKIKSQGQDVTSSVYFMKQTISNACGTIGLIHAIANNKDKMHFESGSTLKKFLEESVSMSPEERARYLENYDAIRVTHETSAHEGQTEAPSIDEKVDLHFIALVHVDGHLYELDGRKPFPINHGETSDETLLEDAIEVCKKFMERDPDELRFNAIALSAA
# Summary of the method: as §1
# [7] = biological target: T5, UCHL5 (UniProt Q9Y5K5)
# T5 sequence (whole entry): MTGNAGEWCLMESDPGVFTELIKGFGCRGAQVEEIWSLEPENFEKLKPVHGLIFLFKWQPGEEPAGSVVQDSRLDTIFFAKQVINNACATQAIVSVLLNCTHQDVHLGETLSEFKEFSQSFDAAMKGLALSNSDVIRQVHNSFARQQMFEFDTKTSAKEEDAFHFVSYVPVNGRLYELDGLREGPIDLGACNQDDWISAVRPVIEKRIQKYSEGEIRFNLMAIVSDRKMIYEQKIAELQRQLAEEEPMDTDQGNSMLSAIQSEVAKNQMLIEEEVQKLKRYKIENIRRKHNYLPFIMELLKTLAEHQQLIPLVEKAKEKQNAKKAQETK
# Summary of the method: as §1
# [8] = biological target: USP10 (UniProt Q14694)
# Summary of the method: as §1
# [9] = biological target: T6, USP15 (UniProt Q9Y4E8)
# T6 sequence (whole entry): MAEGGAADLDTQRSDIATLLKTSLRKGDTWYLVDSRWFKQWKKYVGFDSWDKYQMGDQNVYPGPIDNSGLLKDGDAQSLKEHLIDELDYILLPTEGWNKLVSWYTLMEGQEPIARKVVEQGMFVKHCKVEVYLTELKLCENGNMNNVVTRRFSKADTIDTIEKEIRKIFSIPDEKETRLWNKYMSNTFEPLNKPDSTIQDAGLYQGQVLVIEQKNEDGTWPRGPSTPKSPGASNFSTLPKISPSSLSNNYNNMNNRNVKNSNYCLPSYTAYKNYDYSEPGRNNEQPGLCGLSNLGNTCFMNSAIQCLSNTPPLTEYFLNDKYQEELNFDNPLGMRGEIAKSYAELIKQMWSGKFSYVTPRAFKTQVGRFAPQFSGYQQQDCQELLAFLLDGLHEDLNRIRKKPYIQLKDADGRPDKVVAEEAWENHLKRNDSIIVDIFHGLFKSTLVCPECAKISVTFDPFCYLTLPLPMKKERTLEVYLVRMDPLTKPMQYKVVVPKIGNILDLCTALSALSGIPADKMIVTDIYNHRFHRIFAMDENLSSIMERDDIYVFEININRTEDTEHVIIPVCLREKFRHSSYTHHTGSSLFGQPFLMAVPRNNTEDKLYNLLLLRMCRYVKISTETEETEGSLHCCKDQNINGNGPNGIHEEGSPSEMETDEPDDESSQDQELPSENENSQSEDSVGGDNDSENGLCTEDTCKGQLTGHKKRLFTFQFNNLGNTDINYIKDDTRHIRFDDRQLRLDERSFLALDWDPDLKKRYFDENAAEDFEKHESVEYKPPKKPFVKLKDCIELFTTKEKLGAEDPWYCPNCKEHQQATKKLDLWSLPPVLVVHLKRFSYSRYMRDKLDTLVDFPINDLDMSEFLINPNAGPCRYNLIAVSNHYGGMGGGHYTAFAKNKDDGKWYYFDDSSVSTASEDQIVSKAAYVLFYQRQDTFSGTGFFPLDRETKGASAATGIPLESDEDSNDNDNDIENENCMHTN
# Summary of the method: as §1
# [10] = biological target: USP16 (UniProt Q9Y5T5)
# Summary of the method: as §1
# Chain of USP10 (Q14694 whole entry): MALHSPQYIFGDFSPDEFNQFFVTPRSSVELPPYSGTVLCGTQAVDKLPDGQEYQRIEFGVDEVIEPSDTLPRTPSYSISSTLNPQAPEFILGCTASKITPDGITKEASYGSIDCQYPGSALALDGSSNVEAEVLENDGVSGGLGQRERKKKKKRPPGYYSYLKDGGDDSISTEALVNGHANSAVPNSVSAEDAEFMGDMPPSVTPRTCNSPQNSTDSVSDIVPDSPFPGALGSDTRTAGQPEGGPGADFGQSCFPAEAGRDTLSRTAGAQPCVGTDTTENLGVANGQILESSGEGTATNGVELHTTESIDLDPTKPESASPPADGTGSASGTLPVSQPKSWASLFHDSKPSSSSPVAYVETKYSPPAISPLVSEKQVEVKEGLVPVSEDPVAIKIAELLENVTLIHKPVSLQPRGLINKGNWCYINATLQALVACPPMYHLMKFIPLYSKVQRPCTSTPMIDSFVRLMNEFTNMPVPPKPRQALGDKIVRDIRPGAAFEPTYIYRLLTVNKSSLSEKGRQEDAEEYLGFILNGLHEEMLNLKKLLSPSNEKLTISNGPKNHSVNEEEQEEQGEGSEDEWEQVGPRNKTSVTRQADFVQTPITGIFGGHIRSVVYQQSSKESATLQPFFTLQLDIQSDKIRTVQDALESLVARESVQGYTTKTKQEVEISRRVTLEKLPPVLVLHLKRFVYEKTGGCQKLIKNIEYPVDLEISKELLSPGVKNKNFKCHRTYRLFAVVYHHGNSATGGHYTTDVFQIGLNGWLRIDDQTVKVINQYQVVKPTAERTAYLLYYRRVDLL
# Chain of UCHL1 (P09936 whole entry, looked up): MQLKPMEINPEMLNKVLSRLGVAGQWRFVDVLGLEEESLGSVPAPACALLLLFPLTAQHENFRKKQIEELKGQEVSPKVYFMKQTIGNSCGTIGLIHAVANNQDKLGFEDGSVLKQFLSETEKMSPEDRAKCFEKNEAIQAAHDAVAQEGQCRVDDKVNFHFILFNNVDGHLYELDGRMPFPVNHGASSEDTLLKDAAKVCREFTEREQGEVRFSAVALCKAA
# Chain of USP16 (Q9Y5T5 whole entry, looked up): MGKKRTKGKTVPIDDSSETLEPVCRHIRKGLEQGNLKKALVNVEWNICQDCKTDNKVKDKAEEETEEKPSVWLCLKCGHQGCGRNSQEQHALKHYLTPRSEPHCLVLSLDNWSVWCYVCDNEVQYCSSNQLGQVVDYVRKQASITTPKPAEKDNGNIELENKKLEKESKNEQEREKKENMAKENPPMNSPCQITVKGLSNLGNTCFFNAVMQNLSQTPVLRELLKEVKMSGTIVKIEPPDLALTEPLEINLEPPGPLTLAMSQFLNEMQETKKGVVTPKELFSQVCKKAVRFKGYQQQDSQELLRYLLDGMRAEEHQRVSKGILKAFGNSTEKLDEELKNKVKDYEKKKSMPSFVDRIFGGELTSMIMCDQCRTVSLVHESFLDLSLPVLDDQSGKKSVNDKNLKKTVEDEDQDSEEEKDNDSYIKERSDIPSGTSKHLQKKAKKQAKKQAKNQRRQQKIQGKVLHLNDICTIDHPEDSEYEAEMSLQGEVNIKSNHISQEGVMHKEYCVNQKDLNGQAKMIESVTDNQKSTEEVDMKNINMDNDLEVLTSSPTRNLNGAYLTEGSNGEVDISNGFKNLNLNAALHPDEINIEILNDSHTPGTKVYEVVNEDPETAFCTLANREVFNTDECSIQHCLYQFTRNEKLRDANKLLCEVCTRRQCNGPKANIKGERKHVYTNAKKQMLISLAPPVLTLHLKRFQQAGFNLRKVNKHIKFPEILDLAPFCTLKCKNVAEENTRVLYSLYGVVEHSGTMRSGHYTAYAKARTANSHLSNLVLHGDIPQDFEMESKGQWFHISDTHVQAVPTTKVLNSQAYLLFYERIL
structure (smiles),measurement,setting,value
Cc1ccc(CN(CCO)C(=O)CCl)cc1,log2 ratio of Biotin-Ahx-Ub-VS probe labelling,[1],-0.389
same,log2 ratio of Biotin-Ahx-Ub-VS probe labelling,[2],-1.14 (active)
same,log2 ratio of Biotin-Ahx-Ub-VS probe labelling,[3],0.0652
same,log2 ratio of Biotin-Ahx-Ub-VS probe labelling,[4],-0.47
same,log2 ratio of Biotin-Ahx-Ub-VS probe labelling,[5],-1.56 (active)
same,log2 ratio of Biotin-Ahx-Ub-VS probe labelling,[6],0.0861
same,log2 ratio of Biotin-Ahx-Ub-VS probe labelling,[7],-0.52
same,log2 ratio of Biotin-Ahx-Ub-VS probe labelling,[8],-0.0725
same,log2 ratio of Biotin-Ahx-Ub-VS probe labelling,[9],-0.384
same,log2 ratio of Biotin-Ahx-Ub-VS probe labelling,[10],0.361
